The values that follow come from PubChem BioAssay (NCATS).

Calls of active or inactive are those of the source. Calls follow the shape of the full dose curve.

The experiment is described as follows: qHTS drug screen for cell cycle checkpoint inhibitors in PARPi-resistant BRCA-mutant ovarian cancer cell lines. (AID 1963452). The following applies: PEO1/OlaR viability, CellTiter-Glo luminescence, 96 h, stronger effect = lower value. From the text: Women's Malignancies Branch, Center for Cancer Research (CCR),
National Cancer Institute (NCI), National Institutes of Health (NIH), Bethesda, MD
Poly (ADP-ribose) polymerase inhibitors (PARPis) have changed the treatment paradigm in breast cancer gene (BRCA) - mutant high-grade serous ovarian carcinoma (HGSC). However, most patients eventually develop resistance to PARPis, highlighting an unmet need for improved therapeutic strategies. Using high-throughput drug screens, we identified ataxia telangiectasia and rad3-related protein/checkpoint kinase 1 (CHK1) pathway inhibitors as cytotoxic and further validated the activity of the CHK1 inhibitor (CHK1i) prexasertib in PARPi-sensitive and -resistant BRCA-mutant HGSC cells and xenograft mouse models. CHK1i monotherapy induced DNA damage, apoptosis, and tumor size reduction. We then conducted a phase 2 study (NCT02203513) of prexasertib in patients with BRCA-mutant HGSC. The treatment was well tolerated but yielded an objective response rate of 6% (1 of 17; one partial response) in patients with previous PARPi treatment. […] BRCA reversion mutation in previously PARPi-treated BRCA-mutant patients was not associated with resistance to CHK1i.
Among others, 1082 oncology drugs, both approved and investigational, were prioritized based on their status in clinical trial development. […] Drugs with average Z-AUC values less than -1.0 in all three cell lines were classified as "hits" resulting in 151 oncology drug hits. The screen also confirmed cross-resistance between olaparib and other PARPis (rucaparib, niraparib, and talazoparib) in PARPi-resistant PEO1/OlaR and PEO4.
[1] G. L. Lin, K. M. Wilson, M. Ceribelli, B. Z. Stanton, P. J. Woo, S. Kreimer, E. Y. Qin, X. Zhang, J. Lennon, S. Nagaraja, P. J. Morris, M. Quezada, S. M. Gillespie, D. Y. Duveau, A. M. Michalowski, P. Shinn, R. Guha, M. Ferrer, C. Klumpp-Thomas, S. Michael, C. McKnight, P. Minhas, Z. Itkin, E. H. Raabe, L. Chen, R. Ghanem, A. C. Geraghty, L. Ni, K. I. Andreasson, N. A. Vitanza, K. E.Warren, C. J. Thomas, M. Monje, Therapeutic strategies for diffuse midline glioma from high-throughput combination drug screening. Sci. Transl. Med. 11, (2019).
[2] T. M. Yamamoto, A. McMellen, Z. L. Watson, J. Aguilera, R. Ferguson, E. Nurmemmedov, T. Thakar, G. L. Moldovan, H. Kim, D. M. Cittelly, A. M. Joglar, E. P. Brennecke, H. Wilson, K. Behbakht, M. J. Sikora, B. G. Bitler, Activation of Wnt signaling promotes olaparib resistant ovarian cancer. Mol. Carcinog. 58, 1770 - 1782 (2019).
PROTOCOL TABLE (as described by Inglese J, Shamu CE and Guy RK. 2007)
SEQUENCE No. (e.g., 1, 2, 3, etc.); […] (e.g., Cells, Incubation, Reagent, etc.); VALUE; DESCRIPTION.
1; Compounds; 20nL; 1536-well white tissue culture-treated plates.
2; Cells; 5 uL; PEO1, PEO4, and PEO1/OlaR cells at 600 cells per well.
3; Incubation; 96 hr; 37C, 95% humidity, 5% CO2.
4; Reagent; 3 uL; CellTiter-Glo (Promega).
5; Incubation; 15 min; room temperature.
6; Detection; Luminescence, PHERAstar (BMG Labtech) plate reader.
NOTES (numbers refer to Sequence numbers above)
1. MIPE 5.0 compounds were acoustically dispensed by Echo Acoustic Liquid Handler (Beckman Coulter Life Sciences). Each compound was plated at an 11-point concentration range with 1:3 dilution. Bortezomib, a proteasome inhibitor (final concentration, 20 uM), was used as a positive.
2. PEO1, PEO4, and PEO1/OlaR were trypsinized and dispensed in 5 uLof growth medium using a Multidrop Combi dispenser at a density of 600 cells per well to allow compounds to be present during the exponential growth phase.
3. Plates were incubated for 96 hours at standard incubator conditions and covered by a stainless steel gasketed lid to prevent evaporation.
4. Three microliters of CellTiter-Glo (Promega) were added to each well.
5. Plates were incubated at room temperature for 15 min with a stainless-steel lid in place.
6. Luminescence readings were taken using PHERAstar (BMG Labtech). […]

Setting [1] is: measured here: PEO1 parental Z-AUC.

`COc1cc(SC)ccc1C(=O)N1CCC(Cc2ccccc2)CC1`: the Z-AUC was 0.323 (inactive). Under setting [1], the Z-AUC was 1.42. Also, where the note is “measured here: PEO4 Z-AUC”, the Z-AUC turned out to be 1.59.

With `O=C(Nc1ccc2c(c1)CCN(Cc1ncn[nH]1)C2)c1ccccc1-c1ccc(C(F)(F)F)cc1`, the Z-AUC was -0.0591 (inactive). Further, the Z-AUC under setting [1] is -0.291. The Z-AUC (measured here: PEO4 Z-AUC) was 0.47.

Turning to `N#C/C(=C\c1ccc(O)c(O)c1)C(=O)NCc1ccccc1`, the Z-AUC is 1.6 (inactive). Moreover, the Z-AUC under setting [1] came to 1.01. The Z-AUC (measured here: PEO4 Z-AUC) was found to be 0.772.

As to `O=C1NC(=O)/C(=C/c2ccc(-c3ccc(F)cc3O)o2)S1`, the Z-AUC was -1.15 (inactive). The Z-AUC under setting [1] was -0.562. For the same molecule, the Z-AUC (measured here: PEO4 Z-AUC) was -0.191.

In the case of `Oc1cc(O)cc(/C=C/c2ccc(O)c(O)c2)c1`, the Z-AUC is 1.52 (inactive). Under setting [1], the Z-AUC was found to be 0.906. In addition, the Z-AUC (measured here: PEO4 Z-AUC) came to 0.317.

As to `COc1cc(CNC(=O)CCCC/C=C/C(C)C)ccc1O`, the Z-AUC was 1.64 (inactive). The Z-AUC under setting [1] is 1.45. For the same molecule, the Z-AUC (measured here: PEO4 Z-AUC) was 1.46.

For the molecule `O=S(=O)(c1cccc2c(I)cccc12)N1CCCNCC1`, the Z-AUC is -0.863 (inactive). Besides, the Z-AUC under setting [1] was -0.557. Also, where the note is “measured here: PEO4 Z-AUC”, the Z-AUC is -0.682.

For the molecule `O=C1NC(=O)/C(=C/c2ccc3nccnc3c2)S1`, the Z-AUC was 1.93 (inactive). Further, the Z-AUC under setting [1] amounted to 0.559. The Z-AUC (measured here: PEO4 Z-AUC) turned out to be 0.611.

As for `O=C(O)[C@H](CC(=O)N1C[C@H]2CCCC[C@H]2C1)Cc1ccccc1`, the Z-AUC was -0.763 (inactive). The Z-AUC under setting [1] is -0.735. For the same molecule, the Z-AUC (measured here: PEO4 Z-AUC) was -0.83.

With `O=C(/C=C/c1ccc(O)cc1)c1ccc(O)cc1O`, the Z-AUC is 0.396 (inactive). For the same molecule, under setting [1], the Z-AUC was 0.804. In addition, the Z-AUC (measured here: PEO4 Z-AUC) is 0.213.

On to `CCNC(=O)[C@H]1O[C@@H](n2cnc3c(N)nc(NCCc4ccc(CCC(=O)O)cc4)nc32)[C@H](O)[C@@H]1O`, for which the Z-AUC was 1.44 (inactive). Under setting [1], the Z-AUC is 0.917. For the same molecule, the Z-AUC (measured here: PEO4 Z-AUC) was found to be 1.15.

As for `N=c1ccn2c(n1)O[C@H]1[C@H](O)[C@@H](CO)O[C@H]12`, the Z-AUC was -1.72 (inactive). Further, the Z-AUC under setting [1] is -1.24. Under “measured here: PEO4 Z-AUC”, the Z-AUC was 0.152.

Regarding `N.N.O=C(O)C1(C(=O)O)CCC1.[Pt]`, the Z-AUC is 1.36 (inactive). Besides, under setting [1], the Z-AUC was found to be 0.632. Also, under “measured here: PEO4 Z-AUC”, the Z-AUC was determined as 0.869.

With `COc1ccc(/C=C/C(=O)Nc2ccccc2C(=O)O)cc1OC`, the Z-AUC is 1.02 (inactive). The Z-AUC under setting [1] came to 1.51. For the same molecule, the Z-AUC (measured here: PEO4 Z-AUC) was 0.971.
